ChEMBL document CHEMBL3988442, “University of Dundee, Small-Polar-MMV Screening Library” (2021)
For part of these data: Entries with a potency or affinity are not part of this list.

Key:
Design in all cases: scale not given: direction of the effect not stated beside the values
[1] = biological target: Protein translocase subunit SecA (Escherichia coli (strain K12)) (UniProt P10408); test: Assay to Identify E. coli SecA ATPase Inhibitors; type: functional; conditions: 30 µM
[2] = biological target: T1, Ubiquitin-activating enzyme e1, putative (Leishmania donovani (strain BPK282A1)) (UniProt E9BSI1); test: Leishmania donovani Ubiquitin Activating Enzyme (LdE1); type: functional; conditions: 30 µM
T1 sequence (whole entry): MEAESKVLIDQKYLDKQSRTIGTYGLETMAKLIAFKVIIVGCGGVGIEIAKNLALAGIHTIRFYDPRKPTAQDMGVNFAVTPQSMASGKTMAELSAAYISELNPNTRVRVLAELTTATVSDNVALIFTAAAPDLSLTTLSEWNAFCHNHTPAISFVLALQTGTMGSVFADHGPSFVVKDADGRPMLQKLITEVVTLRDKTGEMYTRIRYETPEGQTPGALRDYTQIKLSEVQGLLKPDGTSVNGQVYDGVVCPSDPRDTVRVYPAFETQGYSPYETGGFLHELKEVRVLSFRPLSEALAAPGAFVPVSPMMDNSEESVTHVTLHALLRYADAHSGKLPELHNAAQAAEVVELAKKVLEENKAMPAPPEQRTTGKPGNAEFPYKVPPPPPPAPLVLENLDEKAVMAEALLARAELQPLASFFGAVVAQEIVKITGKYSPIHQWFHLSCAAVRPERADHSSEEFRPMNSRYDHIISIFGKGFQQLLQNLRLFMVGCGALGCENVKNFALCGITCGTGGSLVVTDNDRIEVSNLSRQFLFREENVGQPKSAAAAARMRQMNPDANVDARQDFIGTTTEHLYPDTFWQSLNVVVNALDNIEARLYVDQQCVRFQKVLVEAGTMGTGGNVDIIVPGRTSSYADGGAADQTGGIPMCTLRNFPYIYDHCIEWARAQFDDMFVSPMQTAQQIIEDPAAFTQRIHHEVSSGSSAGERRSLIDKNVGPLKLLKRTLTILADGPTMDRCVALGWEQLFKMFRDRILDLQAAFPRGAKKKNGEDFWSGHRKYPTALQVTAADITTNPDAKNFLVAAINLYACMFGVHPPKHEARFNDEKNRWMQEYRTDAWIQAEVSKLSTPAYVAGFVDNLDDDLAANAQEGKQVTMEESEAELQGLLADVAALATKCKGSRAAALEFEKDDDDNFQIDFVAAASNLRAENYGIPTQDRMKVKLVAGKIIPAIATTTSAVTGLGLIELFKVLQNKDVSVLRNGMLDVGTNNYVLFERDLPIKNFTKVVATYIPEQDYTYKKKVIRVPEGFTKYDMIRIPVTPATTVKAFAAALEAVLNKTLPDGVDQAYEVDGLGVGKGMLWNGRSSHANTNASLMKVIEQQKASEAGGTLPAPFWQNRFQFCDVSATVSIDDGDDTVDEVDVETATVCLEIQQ

[3] = biological target: AMP-activated protein kinase, AMPK (Homo sapiens) (UniProt P54646+O43741+P54619+Q9UGJ0+Q9Y478+Q13131+Q9UGI9); test: AMP-dependent Kinase enzyme assay. An in vitro enzyme assay that detects ADP turnover that is directly proportional to AMPK activity. This uses naive AMPK that is activated during the assay with MK-8722; type: functional; conditions: 30 µM
[4] = biological target: Sialic acid-binding Ig-like lectin 9 (Homo sapiens) (UniProt Q9Y336); test: Hs-Siglec9 ALPHAscreen SOP 20170721; conditions: 10 µM
[5] = tested on: Trypanosoma cruzi; test: Trypanosoma cruzi phosphomannomutase and mannose-1-phosphate guanylyltransferase assay; type: functional; conditions: 10 µM
[6] = biological target: T2, Arginase-2, mitochondrial (Homo sapiens) (UniProt P78540); test: in vitro enzyme assay to detect the production of urea directly proportional to the activity of Arginase II; type: functional; conditions: 33.3 µM; further: in the data most compounds retested in dose-response had high values
T2 sequence (whole entry): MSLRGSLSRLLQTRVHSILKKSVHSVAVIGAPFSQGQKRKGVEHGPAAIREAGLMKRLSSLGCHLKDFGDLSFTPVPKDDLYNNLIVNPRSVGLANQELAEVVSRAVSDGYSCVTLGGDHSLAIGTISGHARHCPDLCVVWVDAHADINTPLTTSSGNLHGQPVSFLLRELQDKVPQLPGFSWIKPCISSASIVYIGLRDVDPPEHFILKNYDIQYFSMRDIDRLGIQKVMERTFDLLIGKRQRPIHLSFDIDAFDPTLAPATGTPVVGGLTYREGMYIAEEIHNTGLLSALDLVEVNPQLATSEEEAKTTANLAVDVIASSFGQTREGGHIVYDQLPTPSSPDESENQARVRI

[7] = biological target: T3, Proteasome subunit beta (Trypanosoma cruzi) (UniProt O96673); test: Trypanosoma cruzi proteasome chymotrypsin-like activity (TcProtChymo) assay.; further: in the data most compounds retested in dose-response had high values; type: functional; conditions: 9.37 µM
T3 sequence (whole entry): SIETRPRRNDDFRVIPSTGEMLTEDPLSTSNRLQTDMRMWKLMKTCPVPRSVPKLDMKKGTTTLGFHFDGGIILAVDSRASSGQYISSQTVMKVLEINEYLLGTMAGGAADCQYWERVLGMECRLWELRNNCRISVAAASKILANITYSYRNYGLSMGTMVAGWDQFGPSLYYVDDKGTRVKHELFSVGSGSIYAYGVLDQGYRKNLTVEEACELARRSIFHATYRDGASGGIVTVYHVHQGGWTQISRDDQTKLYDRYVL

[8] = species: Homo sapiens; test: To identify inhibition of the IFN signalling (Jak-Stat) pathway via expression of an eGFP reporter gene under the control of an IFN-stimulated response element (ISRE) containing MxA promoter.; type: functional; conditions: 30 µM
[9] = biological target: T4, Tyrosyl-tRNA synthetase, putative (Trypanosoma cruzi (strain CL Brener)) (UniProt Q4DSP6); test: Trypanosoma cruzi tyrosyl tRNA synthetase (TcYRS) _High Tyrosine SOP; type: functional; conditions: 30 µM; further: in the data most compounds retested in dose-response had high values
T4 sequence (whole entry): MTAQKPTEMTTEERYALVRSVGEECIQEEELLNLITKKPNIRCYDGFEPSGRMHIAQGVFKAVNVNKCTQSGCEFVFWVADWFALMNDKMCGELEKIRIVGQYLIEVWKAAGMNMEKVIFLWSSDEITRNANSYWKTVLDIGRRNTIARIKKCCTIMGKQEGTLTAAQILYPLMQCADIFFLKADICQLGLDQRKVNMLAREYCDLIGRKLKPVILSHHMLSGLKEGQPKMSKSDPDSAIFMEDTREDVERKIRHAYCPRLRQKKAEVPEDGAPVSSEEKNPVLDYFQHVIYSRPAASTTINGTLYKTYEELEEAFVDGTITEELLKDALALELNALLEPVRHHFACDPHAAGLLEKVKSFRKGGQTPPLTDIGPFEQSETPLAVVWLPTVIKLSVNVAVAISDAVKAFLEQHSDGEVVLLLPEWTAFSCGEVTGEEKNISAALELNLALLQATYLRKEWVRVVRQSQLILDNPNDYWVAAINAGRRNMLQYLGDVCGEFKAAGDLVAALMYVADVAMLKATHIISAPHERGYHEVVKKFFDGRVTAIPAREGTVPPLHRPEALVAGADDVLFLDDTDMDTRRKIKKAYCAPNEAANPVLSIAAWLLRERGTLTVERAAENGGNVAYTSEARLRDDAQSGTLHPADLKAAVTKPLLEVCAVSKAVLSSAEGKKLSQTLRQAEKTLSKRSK

[10] = biological target: T4, Tyrosyl-tRNA synthetase, putative (Trypanosoma cruzi (strain CL Brener)); test: Trypanosoma cruzi tyrosyl tRNA synthetase (TcYRS) SOP; type: functional; conditions: 30 µM
[11] = biological target: Chromo domain-containing protein 1 (Saccharomyces cerevisiae (strain ATCC 204508 / S288c) (Baker's yeast)) (UniProt P32657); test: ScCHD-1 Enzyme Inhibition Assay; type: functional; conditions: 30 µM; further: in the data most compounds retested in dose-response had high values
Chain of Chromo domain-containing protein 1 (Saccharomyces cerevisiae (strain ATCC 204508 / S288c) (Baker's yeast)) (P32657 whole entry, the tested form may be a part): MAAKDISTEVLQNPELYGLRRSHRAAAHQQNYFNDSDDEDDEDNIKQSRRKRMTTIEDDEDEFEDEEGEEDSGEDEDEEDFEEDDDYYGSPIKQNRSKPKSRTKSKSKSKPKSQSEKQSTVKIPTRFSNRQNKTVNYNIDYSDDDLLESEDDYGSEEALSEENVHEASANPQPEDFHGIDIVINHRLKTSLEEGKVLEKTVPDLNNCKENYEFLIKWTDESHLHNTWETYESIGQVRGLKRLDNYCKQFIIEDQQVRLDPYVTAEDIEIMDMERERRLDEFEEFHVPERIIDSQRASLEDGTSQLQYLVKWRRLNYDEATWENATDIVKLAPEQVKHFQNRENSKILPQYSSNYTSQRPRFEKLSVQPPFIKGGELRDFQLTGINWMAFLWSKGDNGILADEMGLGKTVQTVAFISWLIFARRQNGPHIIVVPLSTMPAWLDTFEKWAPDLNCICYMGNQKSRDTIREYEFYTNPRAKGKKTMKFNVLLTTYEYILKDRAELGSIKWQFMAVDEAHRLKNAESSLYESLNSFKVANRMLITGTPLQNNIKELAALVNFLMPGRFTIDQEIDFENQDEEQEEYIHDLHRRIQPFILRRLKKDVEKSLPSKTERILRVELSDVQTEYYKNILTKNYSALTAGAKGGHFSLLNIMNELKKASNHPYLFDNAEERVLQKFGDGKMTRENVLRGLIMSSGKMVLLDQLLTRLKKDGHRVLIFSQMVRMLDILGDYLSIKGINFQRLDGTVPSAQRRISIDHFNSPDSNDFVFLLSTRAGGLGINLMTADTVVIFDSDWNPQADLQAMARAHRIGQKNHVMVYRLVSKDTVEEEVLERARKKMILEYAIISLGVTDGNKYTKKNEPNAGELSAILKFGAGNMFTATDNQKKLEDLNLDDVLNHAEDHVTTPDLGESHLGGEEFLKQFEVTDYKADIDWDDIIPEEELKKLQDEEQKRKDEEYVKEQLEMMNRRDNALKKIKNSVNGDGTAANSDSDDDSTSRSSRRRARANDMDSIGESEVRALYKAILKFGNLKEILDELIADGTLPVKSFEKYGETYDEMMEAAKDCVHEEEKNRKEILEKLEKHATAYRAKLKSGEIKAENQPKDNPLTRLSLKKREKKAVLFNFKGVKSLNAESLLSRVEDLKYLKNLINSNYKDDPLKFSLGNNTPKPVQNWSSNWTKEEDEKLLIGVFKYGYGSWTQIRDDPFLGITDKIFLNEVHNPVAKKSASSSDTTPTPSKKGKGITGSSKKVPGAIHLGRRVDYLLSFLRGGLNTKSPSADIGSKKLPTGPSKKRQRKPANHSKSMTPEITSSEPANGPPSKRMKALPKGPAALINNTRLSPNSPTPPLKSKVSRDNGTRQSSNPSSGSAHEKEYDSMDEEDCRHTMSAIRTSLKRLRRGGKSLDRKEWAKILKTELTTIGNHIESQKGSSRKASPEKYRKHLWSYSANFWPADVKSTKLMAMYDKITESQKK

Chain of Protein translocase subunit SecA (Escherichia coli (strain K12)) (P10408 whole entry): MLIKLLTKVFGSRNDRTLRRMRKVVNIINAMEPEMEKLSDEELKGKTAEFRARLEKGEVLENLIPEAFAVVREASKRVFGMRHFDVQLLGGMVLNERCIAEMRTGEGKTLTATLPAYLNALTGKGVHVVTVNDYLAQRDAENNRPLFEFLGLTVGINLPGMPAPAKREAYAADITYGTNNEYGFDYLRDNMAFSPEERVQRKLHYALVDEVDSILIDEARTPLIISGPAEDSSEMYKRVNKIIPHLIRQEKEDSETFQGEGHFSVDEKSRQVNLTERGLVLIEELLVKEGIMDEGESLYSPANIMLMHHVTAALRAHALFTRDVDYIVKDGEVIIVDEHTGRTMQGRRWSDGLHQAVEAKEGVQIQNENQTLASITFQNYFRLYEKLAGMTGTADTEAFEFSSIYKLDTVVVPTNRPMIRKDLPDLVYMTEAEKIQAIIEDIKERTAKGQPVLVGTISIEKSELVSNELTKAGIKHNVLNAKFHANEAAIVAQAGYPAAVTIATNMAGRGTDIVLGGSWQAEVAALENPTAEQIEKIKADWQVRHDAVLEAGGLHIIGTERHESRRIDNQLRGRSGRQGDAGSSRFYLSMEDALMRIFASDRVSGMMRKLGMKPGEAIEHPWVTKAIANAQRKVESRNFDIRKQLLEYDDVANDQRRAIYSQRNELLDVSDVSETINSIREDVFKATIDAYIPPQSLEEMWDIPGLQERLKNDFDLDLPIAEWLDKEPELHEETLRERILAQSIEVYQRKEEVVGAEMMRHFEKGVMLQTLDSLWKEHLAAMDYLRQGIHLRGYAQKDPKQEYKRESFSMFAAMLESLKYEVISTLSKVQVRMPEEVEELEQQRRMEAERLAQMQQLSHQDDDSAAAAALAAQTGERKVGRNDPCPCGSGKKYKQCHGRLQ
Chain of Sialic acid-binding Ig-like lectin 9 (Homo sapiens) (Q9Y336 whole entry): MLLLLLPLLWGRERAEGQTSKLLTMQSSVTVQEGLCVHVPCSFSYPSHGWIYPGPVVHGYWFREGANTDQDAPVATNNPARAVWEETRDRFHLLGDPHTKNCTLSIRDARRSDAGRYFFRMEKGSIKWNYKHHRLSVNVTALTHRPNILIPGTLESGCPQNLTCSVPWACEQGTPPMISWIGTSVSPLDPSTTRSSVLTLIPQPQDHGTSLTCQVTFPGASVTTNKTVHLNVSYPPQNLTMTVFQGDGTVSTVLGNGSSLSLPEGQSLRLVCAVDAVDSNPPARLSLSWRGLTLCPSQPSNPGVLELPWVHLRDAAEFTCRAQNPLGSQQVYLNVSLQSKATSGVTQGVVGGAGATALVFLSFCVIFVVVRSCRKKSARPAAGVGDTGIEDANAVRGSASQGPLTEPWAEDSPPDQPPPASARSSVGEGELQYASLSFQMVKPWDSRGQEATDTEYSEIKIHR

Row | Structure (SMILES) | Percent Effect [1] | Percent Effect [2] | Percent Effect [3] | Percent Effect [4] | Percent Effect [5] | Percent Effect [6] | Percent Effect [7] | Percent Effect [8] | Percent Effect [9] | Percent Effect [10] | Percent Effect [11]
1 | Cc1nc(C)n(CC2CCCN(c3ncnc4[nH]ccc34)C2)n1 (stereo unspecified) | -4.25% | 11.4% | 69.9% | 5.73% | -4.21% | 0.645% | 15.8% | 42.8% | 6.25% | 5.06% | -4.67%
2 | Cc1nn(C)c2c(N3CCN(C(=O)C4CCC4)CC3)ncnc12 | -0.898% | 9.33% | 2.37% | -1.34% | -6.48% | -2.99% | 13.7% | 14.9% | -15.9% | 15.4% | -9.22%
3 | COc1cc(CNC2CCc3nc(C)nn3C2)cc2c1OCCO2 (stereo unspecified) | -2.1% | 7.89% | -9.24% | 6.01% | 5.51% | 5.04% | 2.62% | -11.3% | 2.46% | 11.1% | -1.5%
4 | c1cnnc(N2CCCC2CNCc2cnc(N3CCCC3)nc2)c1 (stereo unspecified) | 0.488% | -1.27% | 13.5% | 6.03% | 1.33% | 2.8% | 4.8% | 16.1% | 5.21% | 0% | -7.82%
5 | CCc1ccc(C(=O)NC2CCN(c3cnn(C)c3)C2=O)o1 (stereo unspecified) | -6.02% | 2.7% | -5.86% | 6.69% | 8.11% | -0.744% | 8.84% | -0.708% | 3.23% | 11.1% | -7.33%
6 | CCc1nc(CNC(=O)Nc2ccc(C(=O)NC)cc2C)cs1 | -5.84% | 16% | -2.78% | 18.6% | 8.28% | 6.25% | 4.88% | 11.9% | 4.92% | 11.1% | -7.82%
7 | CC(NC(=O)N(C)Cc1ccsc1)c1ccc2c(c1)OCO2 (stereo unspecified) | -2.79% | 10.5% | 5% | 4.83% | 9.59% | -4.21% | 11% | 1.31% | 4.41% | 19.5% | -8.55%
8 | Clc1snnc1CN1CCCC(Cn2cncn2)C1 (stereo unspecified) | -1.77% | 17.7% | -3.42% | -8.68% | 1.98% | -1.52% | 18.6% | 6.4% | 10.3% | 29.1% | -10.8%
9 | Cc1n[nH]c(C2CN(C(=O)CCc3ccco3)CCO2)n1 (stereo unspecified) | -1.8% | 7.89% | 9.83% | -2.52% | 3.6% | 3.55% | 21% | 21.1% | 2.13% | 7.79% | -3.66%
10 | COc1cccc(-n2c(C)cc(C(=O)NS(C)(=O)=O)c2C)c1 | -2.83% | 20.2% | -2.25% | -3.1% | -4.63% | 2.28% | 2.21% | 8.44% | 6.4% | 13.9% | -5.99%
11 | O[C@H]1CCN(Cc2ccoc2)[C@H]1Cc1cccnc1 | -6.91% | 0% | 3.99% | -6.85% | -1.16% | -54.7% | 5.47% | 13.5% | 4.17% | 2.5% | -9.55%
12 | Cc1cc(NC(=O)CN2CCCC2c2noc(C3CC3)n2)no1 (stereo unspecified) | -4.72% | 13.7% | 11.2% | 9.93% | 5.68% | -0.909% | 16.9% | 5.99% | 3.23% | 15% | 22.7%
13 | O=C(Cn1cc(I)cn1)N1CCc2ccccc2C1 | 0.654% | -12% | 6.11% | 2.56% | -2.55% | -10% | 6.1% | 2.17% | 2.12% | -2.56% | -2.67%
14 | CCN(CC)C(C(=O)NCc1ccc(N2CCCC2)nc1)C(C)C (stereo unspecified) | -6% | 5.41% | -3.6% | 6.67% | -5.94% | -4.41% | 11.9% | 10.1% | 2.46% | 1.24% | -4.84%
15 | Cc1cnn(C2CN(CC(O)c3ccc4c(c3)OCCO4)C2)c1 (stereo unspecified) | -0.511% | -24% | -2.25% | -4.57% | -0.292% | 0% | 7.5% | 10.6% | 13.7% | 13.6% | -6.83%
16 | CO[C@H]1CCN(c2ccc(C)nn2)[C@H]1Cc1cnn(C)c1 | -5.98% | 2.7% | -6.04% | 1.75% | 0.977% | 0.417% | 14.4% | -17.9% | 9.9% | 11% | -6.2%
17 | CN1CCCc2cc(CNC(=O)c3ccncc3)ccc21 | -3.56% | 19% | 22.6% | -0.0483% | 1.54% | -1.94% | 21.4% | 28.5% | 2.08% | 17.7% | -25.8%
18 | CCc1ccc(C(=O)N2CCN(CC(C)O)CC2)o1 (stereo unspecified) | 0.315% | 21.1% | -5.4% | -6.92% | 5.08% | 6.13% | 16.2% | 3.74% | 1.47% | 19.5% | -12.7%
19 | Cc1cnn(CC2CCCN2C(=O)c2cn(-c3ccccc3)nc2C)c1 (stereo unspecified) | -2.73% | 2.7% | -10.7% | 13.6% | 1.6% | -3.61% | -4.32% | -0.766% | 7.39% | 11.1% | -6.26%
20 | CCN(C(=O)CN(C)C(c1cccc(F)c1)c1ccccn1)C1CC1 (stereo unspecified) | -1.83% | -5.2% | -4.08% | 9.51% | 6.74% | -2.49% | 2.37% | 4.69% | 6.8% | 7.32% | -10.2%
21 | Cc1cccc2c1cnn2CCC(=O)NCC(=O)N(C)C | -1.87% | 1.33% | 12.2% | 7.1% | -6.68% | -10% | 14.2% | 3.37% | 4.23% | 7.69% | -10.3%
